Results filed as inconclusive are left out. A number with no mark means an inactive call. The source made the active and inactive calls. Calls come from the whole dose curve.
Assay: qHTS assay for small molecule agonists of the antioxidant response element (ARE) signaling pathway - cell viability counter screen (AID 743203); note: nearly all actives have a fitted effect of over 55% in size
Conditions: ARE-bla HepG2 viability, CellTiter-Glo luminescence, 16 h; series mostly up to 73.3 µM
Description: National Center for Advancing Translational Sciences [NCATS]
NIH Chemical Genomics Center [NCGC]
U.S. Environmental Protection Agency [EPA]
National Institutes of Environmental Health Sciences [NIEHS]
National Toxicology Program [NTP]
U.S. Food and Drug Administration [FDA]
Oxidative stress has been implicated in the pathogenesis of a variety of diseases ranging from cancer to neurodegeneration. The antioxidant response element (ARE) signaling pathway plays an important role in the amelioration of oxidative stress. The CellSensor ARE-bla HepG2 cell line (Invitrogen) can be used for analyzing the Nrf2/antioxidant response signaling pathway. Nrf2 (NF-E2-related factor 2) and Nrf1 are transcription factors that bind to AREs and activate these genes. The CellSensor ARE-bla Hep G2 cell line contains a beta-lactamase reporter gene under control of the Antioxidant Response Element (ARE) stably integrated into HepG2 cells. The activation of the report gene under culture conditions can be detected by fluorescence intensity. This cell line has been used to screen the Tox21 10K compound library to identify agonists that induce oxidative stress. The cytotoxicity of the Tox21 compound library against the ARE-bla cell line was tested in parallel by measuring the cell viability using CellTiter-Glo assay (Promega, Madison, WI) in the same wells.
Tox21 Assay Protocol Summary:
ARE-bla HepG2 cells were dispensed at 2,000 cells/5 ul/well in 1536-well white wall/solid bottom plates using a Multidrop Combi (ThermoFisher Scientific, Waltham, MA) dispenser. After the assay plates were incubated at 37C/5% CO2 for 5 hrs, 23 nL of compounds dissolved in DMSO, positive controls or DMSO only was transferred to the assay plate by a pintool work station (Kalypsys, San Diego, CA). The plates were incubated at 37C/5% CO2 for 16 hrs, followed by addition of 4 ul/well of CellTiter-Glo reagent into the assay plates using a Flying Reagent Dispenser (Aurora Discovery, San Diego, CA). After 30 min incubation at room temperature, the luminescence intensity in the assay plates was measured using a ViewLux (PerkinElmer, Shelton, CT) plate reader.
% is set by controls: 0 for no effect and ±100 for the full control effect.

Row | Compound | outcome | viability change, negative = cytotoxic
1 | CC(C)(C)OC(=O)c1ccccc1C(=O)O | inactive | 
2 | CC/C=C\CCCCCCCCCCOC(C)=O | inactive | 
3 | C[Si](C)(C)O[Si](O)(O)O | inactive | 
4 | COCCCOc1cc(C[C@@H](C[C@H](N)[C@@H](O)C[C@H](C(=O)NCC(C)(C)C(N)=O)C(C)C)C(C)C)ccc1OC | inactive | 
5 | Cc1nc2ccc(Cl)cc2[nH]1 | inactive | 
6 | CC(=O)Oc1ccc(C(C)=O)cc1 | inactive | 
7 | CC(=O)Nc1ccc(OCCOCCOc2ccc(NC(C)=O)cc2)cc1 | inactive | 
8 | COC(C)(C)CC(C)=O | inactive | 
9 | CCCCCC(=O)CC | inactive | 
10 | CC(C)(C)NCC(O)COc1cccc2c1CCC(=O)N2 (stereo not given) | inactive | 
11 | CCCCC(CC)COC(=O)CC#N (stereo not given) | inactive | 
12 | COc1cc(OC)cc(OC)c1 | inactive | 
13 | CN(C)CCc1c[nH]c2ccc(C[C@H]3COC(=O)N3)cc12 | inactive | 
14 | CC(C)(C)c1ccc(N)cc1 | inactive | 
15 | Cc1ccc(Br)cc1 | inactive | 
16 | C=CC(=O)OCCOCCOCC | inactive | 
17 | C=CCON/C(CCC)=C1\C(=O)CC(C)(C)C(C(=O)OC)=C1O | inactive | 
18 | Cc1ccc(O)c([N+](=O)[O-])c1 | inactive | 
19 | CCCCCCCCCCCCCCCC/C=C/C1CC(=O)OC1=O (stereo not given) | inactive | 
20 | CC(C)C(C)C | inactive | 

Row | Compound | outcome | viability change, negative = cytotoxic
21 | CCCCc1ccc(Cl)cc1 | inactive | 
22 | CCCCCCCCC1CO1 (stereo not given) | inactive | 
23 | COC(=O)/C=C(\C)CCC=C(C)C | inactive | 
24 | COc1cc(C(=O)NC2CCCNC2)cc(OC)c1OC (stereo not given) | inactive | 
25 | C=CCOC(=O)CCCCCCCC | inactive | 
26 | O=C1CC2(CCCC2)CC(=O)N1CCNCC1COc2ccccc2O1 (stereo not given) | inactive | 
27 | O=P(O)(O)C(O)(Cc1cccnc1)P(=O)(O)O | inactive | 
28 | CNC(C)=O | inactive | 
29 | COC(=O)c1ccccc1Cl | inactive | 
30 | CC(C)(O)c1ccc(C(C)(C)O)cc1 | inactive | 
31 | N=C(N)N1CCc2ccccc2C1 |  | -8.38% [at 8.36 µM]
32 | CC(C)C[P+](C)(CC(C)C)CC(C)C | inactive | 
33 | O=CN1CCCCC1 | inactive | 
34 | CCN1CCN(C(=O)N[C@@H](C(=O)N[C@@H]2C(=O)N3[C@@H]2SC(C)(C)[C@H]3C(=O)O)c2ccccc2)C(=O)C1=O | inactive | 
35 | Cc1cc(C)c(N)c(Cl)c1 | inactive | 
36 | CCCC(=O)OC | inactive | 
37 | O=C(O)CCCCCCCCCC(=O)O | inactive | 
38 | CCCc1ncc(C(=O)O)s1 | inactive | 
39 | C[n+]1ccccc1/C=N/O | inactive | 
40 | CC[N+](C)(CC)CC | inactive | 

Source: PubChem BioAssay (Tox21)
